Source: PubChem (National Center for Advancing Translational Sciences (NCATS))
Pf growth 96h: P. falciparum growth inhibition at 96 hours; P. falciparum luciferase reporter growth, 96 h; Potency, µM (top dose mostly 28.7 µM), without a hit: at the top dose activity change, negative = inhibition, most hits filed as inhibitors; 6.9% of 320,000 active; further: potency means the concentration at half of the fitted maximal effect; on the % scale 0 is the no-effect control and ±100 the full control effect
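Delayed-death screen, second-generation endpoint: infected erythrocytes, 2% hematocrit, 0.05% parasitemia final; 96 hours at 37 C, 5% CO2; luciferase detection reagent; luminescence decrease equals reduced growth.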
HCMV antiviral: inhibitors of human cytomegalovirus; HFF cells, HCMV-luciferase reporter, 72 h; stronger effect = lower value; activity change, negative = inhibition, % at 57.5 µM; 4.5% of 410,000 active; AID 1259415; in the data active means activity change below about -60%; inconclusive means no clear call, values can overlap the other calls; inactive means above about -39%; further: on the % scale 0 is the no-effect control and ±100 the full control effect
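Compounds were evaluated in HFFs infected with an HCMV luciferase reporter virus (MOI 1 PFU/cell). Luciferase in lysates collected 72 h post infection served as the replication measure.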
SARS PLP yeast: blocks SARS-CoV papain-like protease in a yeast assay | S. cerevisiae expressing SARS-CoV PLpro, growth rescue | Potency, µM (titrated, usually from 32.9 µM), for inactives: top-dose activity, positive = growth rescue, most hits filed as activators | 0.19% of 330,000 active | AID 485353; calls by dose curve; further: potency means the concentration at half of the fitted maximal effect; 0% is about no effect; nearly all actives have a fitted effect of over 55% in size
Sm TGR inh: blocks Schistosoma mansoni thioredoxin glutathione reductase | AID 485364 | Q962Y6 | purified TGR, DTNB reduction, TNB absorbance 405 nm | 3% of 360,000 active | Potency, µM (top dose mostly 114 µM), for the others: top-dose activity change, negative = inhibition, hits mostly inhibitors; further: potency means the concentration at half of the fitted maximal effect; on the % scale 0 is the no-effect control and ±100 the full control effect; nearly all actives have a fitted effect of over 60% in size
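TGR 20 nM + NADPH 100 uM (dispensed conc.), cpd preinc 15 min RT; start with NADPH (500 uM addition) then DTNB (15 mM addition). Kinetic TNB absorbance, 405 nm filter. Four-parameter Hill fit across titration.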
HCV inhibitor: HCV inhibition. 3.4% of 340,000 active. AID 651820. Potency, µM (titrated, usually from 41.8 µM), for the others: at the top dose activity change, negative = inhibition, usual class: inhibitors. Huh7.5.1 HCVcc-Cre infection, luciferase reporter, 44 h; further: potency means the concentration at half of the fitted maximal effect; on the % scale 0 is the no-effect control and ±100 the full control effect
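1,000 cells/well; 4 h culture; + compound; + HCVcc-Cre (~0.5 moi); 44 h; luciferase substrate, RT 15 min; read 15 sec.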
Pf growth 48h: P. falciparum growth inhibition at 48 hours (one generation); P. falciparum luciferase growth in erythrocytes, 48 h; Potency, µM (top dose mostly 28.7 µM), for the others: top-dose activity change, negative = inhibition, hits mostly inhibitors; 5.9% of 310,000 active; further: potency means the concentration at half of the fitted maximal effect; on the % scale 0 is the no-effect control and ±100 the full control effect
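First compound was added to culture medium, then infected red cells at 0.1% parasitemia and 2% hematocrit (final). After incubation at 37 C under 5% CO2, luciferase detection reagent was dispensed and light output recorded.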
* hit, by the source's call; i = inactive; ? = inconclusive; nt = no result given; + = active, no number; [ ] = dose if it differs, or a comment. Only some compounds are listed: those with a hit (about 15% of all), similar ones and a draw of the others. Unless noted, the call rests on the fitted dose curve; in most records, active means well fitted curve in the direction sought with a large enough effect; inconclusive means small, poorly fitted or top-dose-only effect, or another doubt; inactive means no such curve, though single readings can be large; an effect the other way counts as inactive or inconclusive.

SMILES	Pf growth 96h	HCMV antiviral	SARS PLP yeast	Sm TGR inh	HCV inhibitor	Pf growth 48h
S=C(NCc1cccnc1)Nc1cccc2ccccc12	-25%	1	-7%	32µM*	-5%	-10%
CC(=O)Nc1ccc2c(CSc3nnc(-c4cccnc4)n3-c3ccc(C)cc3C)cc(=O)oc2c1	7.4µM*	-20	-15%	-13%	-20%	?
O=C(c1ccc(COc2ccc(Cl)cc2)o1)N1CCN(Cc2ccc3c(c2)OCO3)CC1	nt	-33	0%	-22%	8.9µM*	0%
CCOC(=O)c1ccc(N2C(=O)C3CCOc4ccccc4C32)cc1 (stereo not drawn)	?	-79*	-25%	-7%	-24%	?
COc1ccc(S[C@]2(C(=O)N3CCOCC3)CC(=O)N(c3ccc4ccccc4c3)[C@@H]2c2ccc(OC)cc2)cc1	nt	-10	nt	nt	nt	nt
COc1ccc(OCCN2CCC(C(=O)NC(c3ccsc3)c3ccccc3C)CC2)cc1 (stereo not drawn)	nt	24	nt	nt	nt	nt
CC(=O)Nc1ccc(NC(=O)C2(c3cccs3)CCOCC2)cc1	nt	+	nt	3%	nt	nt
COc1cc(C(=O)Nc2ccc(NC(=O)C3CC3)nc2)cc(OC)c1OC	?	29	-3%	-22%	?	-21%
CC(=O)c1ccccc1NC(C(=O)Nc1c(C)cccc1C)C1CC1 (stereo not drawn)	nt	4	nt	nt	nt	nt
CCN(CC)C(=O)Oc1ccc2oc(=O)cc(-c3cc4cccc(OC)c4o3)c2c1	4%	10	19%	2%	11µM*	0%
COc1ccc2cc1Oc1ccc(cc1)C[C@H]1c3cc(c(OC)cc3CCN1C)Oc1c(OC)c(OC)cc3c1[C@@H](C2)N(C)CC3	1.5µM*	-66*	8%	35µM*	?	2.3µM*
N#CC1=C(N)Oc2n[nH]c(-c3cccs3)c2C1c1ccco1 (stereo not drawn)	-2%	36	-4%	32µM*	-11%	-17%
COc1ccc(C2=NN(C(=O)/C=C/c3ccccc3)C(c3ccccc3)C2)c(OC(C)=O)c1 (stereo not drawn)	?	-31	15%	5%	?	13µM*
CCCCC[C@@H](C)N1C[C@@H](COCc2ccccc2)Oc2cc(N3CC[C@@H](N(C)C)C3)ccc2S1(=O)=O	nt	-20	nt	nt	nt	nt
CC(CCCN(C)C)C(Cc1ccccc1)c1ccccc1 (stereo not drawn)	nt	-78*	nt	nt	?	nt
CCOc1ccccc1CNS(=O)(=O)c1ccc2[nH]c(=O)ccc2c1	nt	6	nt	-2%	nt	nt
COc1ccc(C(CNC(=O)Cc2ccc(Cl)c(Cl)c2)N2CCCCC2)cc1 (stereo not drawn)	2.1µM*	-5	-3%	1%	3%	?
O=C(Oc1cc2oc(=O)c3c(c2cc1Cl)CCCC3)c1cccs1	?	17	-34%	1%	-3%	20%
O=C(c1noc2c1CCCCC2)N1CCN(C(c2ccccc2)c2ccccc2)CC1	nt	0	nt	nt	?	nt
Cc1ccc2nc(Cl)c(CN(C(=O)c3cnccn3)C3CCCCC3)cc2c1	?	-35	3%	8%	?	?
CC(=O)c1ccc(C(=O)N2CCC(CO)(Cc3cccc(C(F)(F)F)c3)CC2)cc1	?	-75*	-1%	-4%	?	?
COc1cc(/C=C(\NC(=O)c2cc(OC)c(OC)c(OC)c2)C(=O)NC(C(=O)O)c2ccccc2)cc(OC)c1OC (stereo not drawn)	13µM*	44	5%	-25%	11%	0%
Cc1ccc(-c2nc3cc(N)ccc3o2)cc1Br	4.7µM*	48	-4%	-4%	-8%	88%
COC(=O)C1=C(c2cccc(OCc3ccccc3)c2)C[C@@H]2CC[C@H]1N2C(=O)NCCOc1ccccc1Cl	?	-18	5%	2%	?	13µM*
O=C(CCn1c(=S)oc2ccccc21)Nc1cc([N+](=O)[O-])ccc1F	-4%	-18	0%	-4%	-12%	8.3µM*
SMILES	Pf growth 96h	HCMV antiviral	SARS PLP yeast	Sm TGR inh	HCV inhibitor	Pf growth 48h
Cn1nccc1C(=O)Nc1cccc(S(=O)(=O)N2CCOCC2)c1	26%	-25	-2%	0%	5%	21%
CC(C)=CCN1CCN(Cc2cnc(-c3ccccc3)s2)CC1CCO (stereo not drawn)	-15%	?	-1%	6%	-8%	?
CCc1nc2ccc(C(=O)NCc3ccccc3OC)cn2c1N(C)Cc1ccc(N(C)C)cc1	nt	-1	nt	nt	nt	nt
Cc1cc(CN(C)C(=O)CC2C(=O)NCCN2Cc2c(F)cccc2Cl)n[nH]1 (stereo not drawn)	?	-32	-1%	40µM*	1%	3%
CCOc1ccc(S(=O)(=O)n2cc(-c3ccccc3)c(N)n2)cc1	?	74	-7%	8%	5%	?
CCOC(=O)c1sc2ccccc2c1S(=O)(=O)N1CCN(c2cc(C)ccc2C)CC1	nt	3	nt	7%	nt	nt
CC(C)OP(=O)(c1ccc(N(C)C)cc1)C(Nc1ccccc1)c1ccccc1 (stereo not drawn)	?	13	-1%	7%	-27%	8.3µM*
COc1ccccc1NC(=O)c1ccc([N+](=O)[O-])o1	nt	-63*	nt	nt	-24%	nt
COc1ccc(CCNC(=O)NC23CC4CC(CC(C4)C2)C3)cc1OC	3%	-27	-7%	7%	-8%	?
CCc1cccc2sc(N3CCN(C(=O)c4ccc([N+](=O)[O-])o4)CC3)nc12	0.52µM*	nt	6%	-22%	?	0.66µM*
Cc1ccc(-c2cn(S(=O)(=O)c3ccc(C)cc3)nc2N)cc1	?	1	2%	-2%	3%	nt
CCN(CC)CCOc1ccccc1OC	3%	28	0%	-2%	nt	4%
OC(CN(c1ccccc1)c1ccccc1)Cn1cnc2ccccc21 (stereo not drawn)	i	?	-9%	2%	?	12µM*
Cc1cc(C2=NNC(=NC3CCCCC3)SC2)c(C)n1-c1c(C)n(C)n(-c2ccccc2)c1=O	13µM*	-22	3%	-1%	-27%	6.6µM*
Cc1ccc(-c2cc(C(=O)NCCCN3CCOCC3)c3ccccc3n2)cc1	?	-10	2%	0%	-4%	?
COc1ccc(NC(=O)c2ccco2)cc1N	8.3µM*	72	-13%	-5%	-4%	78%
Cc1cc(C)n(-c2nc3c(c(=O)[nH]c(=O)n3C)n2CCc2ccccc2)n1	3%	8	0%	5%	3%	-17%
COc1cc2c(=O)[nH]c3cc([N+](=O)[O-])ccc3c2cc1[N+](=O)[O-]	nt	-94*	nt	nt	nt	nt
CN(C)c1ccc(-c2sc(Nc3ccccc3)n[n+]2-c2ccc(F)cc2)cc1	?	3	3%	-12%	?	40%
